The text below walks through data of the supplement of paper PMC8371130.

Where a name gives a salt, the structure may show the parent alone.

This assay relates to HL-1. In words: relative cell viability (CellTiter-Glo) vs DMSO control (% of DMSO control); higher = more viable cells. The settings on record: oxygen condition: hypoxia 48 h (1% O2) + reoxygenation 24 h; 40 nM. The gist of the method:
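HL-1 mouse atrial cardiomyocytes were seeded into 384-well plates at 1000 cells per well along with compounds at 40, 200, 1000 or 5000 nM in 0.01% DMSO. After one day, the cells were moved to a hypoxic workstation (1% O2) for 48 h and then reoxygenated for 24 h in a normal incubator, while others remained in normoxia for the same period. Cell viability was measured by CellTiter-Glo luminescence and normalised to vehicle-treated control cells.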
Take `CN(C)CCOC(C)(c1ccccc1)c1ccccn1` (stereo not drawn) [Doxylamine Succinate]: the relative cell viability is 111.
Regarding `CC(C[N+](C)(C)C)OC(N)=O` (stereo not drawn) [Bethanechol chloride], the relative cell viability was 96.1.
As to `CC(C)NC[C@H](O)COc1ccc(CCOCC2CC2)cc1` [Levobetaxolol HCl], the relative cell viability was 110.
As for `CNC[C@H](O)c1cccc(O)c1` [Phenylephrine HCl], the figure is 110.
With `CC1(C)O[C@@H]2[C@@H](CO[C@@]3(COS(N)(=O)=O)OC(C)(C)O[C@@H]23)O1` [Topiramate], the relative cell viability was found to be 97.3.
The result for `O=C1c2cccc3c2[C@H](CCC3)CN1[C@@H]1CN2CCC1CC2` [Palonosetron HCl] reads 103.
Take `NS(=O)(=O)c1cc2c(cc1Cl)N=CNS2(=O)=O` [Chlorothiazide]: the relative cell viability came to 117.
In the case of `Nc1ncn([C@@H]2O[C@H](CO)[C@@H](O)[C@H]2O)c(=O)n1` [Azacitidine], the relative cell viability amounted to 105.
In the case of `O=C(O)Cc1cc(I)c(Oc2ccc(O)c(I)c2)c(I)c1` [Tiratricol], the relative cell viability was found to be 96.6.
Turning to `Cc1onc(-c2ccccc2)c1C(=O)N[C@@H]1C(=O)N2[C@@H]1SC(C)(C)[C@@H]2C(=O)O` [Oxacillin sodium monohydrate], the relative cell viability stood at 104.
As for `N[C@@H](Cc1cc(I)c(Oc2cc(I)c(O)c(I)c2)c(I)c1)C(=O)O` [L-Thyroxine], the figure is 98.5.
Turning to `COc1ccc(Cl)cc1C(=O)NCCc1ccc(S(=O)(=O)NC(=O)NC2CCCCC2)cc1` [Glyburide], the relative cell viability is 103.
As for `COC(=O)C1=C(C)NC(C)=C(C(=O)OC(C)C)C1c1cccc2nonc12` (stereo not drawn) [Isradipine], the figure is 106.
Consider `CN(C)CCN(Cc1ccccc1)c1ccccn1` [Tripelennamine HCl], for which the relative cell viability worked out at 97.8.
With `CN1CCCCC1CCN1c2ccccc2Sc2ccc([S+](C)[O-])cc21` (stereo not drawn) [Mesoridazine Besylate], the relative cell viability came to 108.
For `N[C@@H](Cc1ccc(O)c(O)c1)C(=O)O` [Levodopa], the relative cell viability came to 110.
For the compound `CNCC[C@H](Oc1cccc2ccccc12)c1cccs1` [Duloxetine HCl], the relative cell viability worked out at 92.
For the compound `CCCNC(C)C(=O)Nc1c(C)csc1C(=O)OC` (stereo not drawn) [Articaine HCl], the relative cell viability came to 105.
Consider `CCOc1nc2cccc(C(=O)O)c2n1Cc1ccc(-c2ccccc2-c2nnn[nH]2)cc1` [Candesartan], for which the relative cell viability was 110.
On to `COc1ccc(-c2nc3cc(C4=NNC(=O)CC4C)ccc3[nH]2)cc1` (stereo not drawn) [Pimobendan], for which the relative cell viability worked out at 107.
Regarding `CCCN[C@H]1CCc2nc(N)sc2C1` [Pramipexole dihydrochloride monohydrate], the relative cell viability came to 103.
As for `CCN(CC)C(=S)SSC(=S)N(CC)CC` [Disulfiram], the relative cell viability came to 12.3.
Consider `CN[C@H](CC(C)C)C(=O)N[C@H]1C(=O)N[C@@H](CC(N)=O)C(=O)N[C@H]2C(=O)N[C@H]3C(=O)N[C@H](C(=O)N[C@H](C(=O)O)c4cc(O)cc(O)c4-c4cc3ccc4O)[C@H](O)c3ccc(c(Cl)c3)Oc3cc2cc(c3O[C@@H]2O[C@H](CO)[C@@H](O)[C@H](O)[C@H]2O[C@H]2C[C@](C)(N)[C@H](O)[C@H](C)O2)Oc2ccc(cc2Cl)[C@H]1O` [Vancomycin HCl], for which the relative cell viability was found to be 105.
With `COC(=O)[C@H](c1ccccc1Cl)N1CCc2sccc2C1` [Clopidogrel], the relative cell viability came to 105.
For `CN(CCOc1ccc(NS(C)(=O)=O)cc1)CCc1ccc(NS(C)(=O)=O)cc1` [Dofetilide], the relative cell viability turned out to be 102.
As for `COC(=O)N[C@H](C(=O)N[C@@H](Cc1ccccc1)[C@@H](O)CN(Cc1ccc(-c2ccccn2)cc1)NC(=O)[C@@H](NC(=O)OC)C(C)(C)C)C(C)(C)C` [Atazanavir sulfate], the figure is 104.
As for `CN(C)CCc1c[nH]c2ccc(Cn3cncn3)cc12` [Rizatriptan Benzoate], the relative cell viability was determined as 103.
As to `CC=CC1=C(C(=O)O)N2C(=O)[C@@H](NC(=O)[C@H](N)c3ccc(O)cc3)[C@H]2SC1` [Cefprozil hydrate], the relative cell viability was 95.4.
With `NC(=O)CC[C@H](N)C(=O)O` [L-Glutamine], the relative cell viability worked out at 98.4.
In the case of `CCOC(=O)[C@H](CCc1ccccc1)N[C@@H](C)C(=O)N1[C@H](C(=O)O)C[C@@H]2CCC[C@@H]21` [Ramipril], the relative cell viability was found to be 100.
Regarding `CN(C)CCCN1c2ccccc2Sc2ccc(C(F)(F)F)cc21` [Triflupromazine HCl], the relative cell viability was 98.8.
As for `OC(CCN1CCCCC1)(c1ccccc1)C1CC2C=CC1C2` (stereo not drawn) [Biperiden HCl], the relative cell viability was found to be 106.
`CC(=O)Oc1ccccc1C(=O)O` [Aspirin]: the relative cell viability came out at 94.
As for `COc1ccccc1OCC(O)COC(N)=O` (stereo not drawn) [Methocarbamol], the relative cell viability was found to be 104.
As for `CCC(C)n1ncn(-c2ccc(N3CCN(c4ccc(OCC5COC(Cn6cncn6)(c6ccc(Cl)cc6Cl)O5)cc4)CC3)cc2)c1=O` (stereo not drawn) [Itraconazole], the relative cell viability was 99.1.
`NC(=O)c1ncn([C@@H]2O[C@H](CO)[C@@H](O)[C@H]2O)c1O` [Mizoribine]: the relative cell viability was 103.
`COc1cc(OC)c(C(=O)CCCN2CCCC2)c(OC)c1` [Buflomedil HCl]: the relative cell viability amounted to 101.
With `COc1ccc2cc1Oc1ccc(cc1)C[C@H]1c3c(cc4c(c3Oc3cc5c(cc3OC)CCN(C)[C@@H]5C2)OCO4)CCN1C` [Cepharanthine], the relative cell viability amounted to 98.8.
